Source: the supplement of paper PMC10849652
The full data set covers some 7,900 targets. This sample favours those with a hit. About 0.6% of all pairs of compound and target were hits.

Tests used:
Assay in all cases: log2 fold change, soluble protein after heating vs DMSO (PISA); higher = thermal stabilisation; K562 cells, 10 uM, 30 min; active = over 0.2 and 3.5 SD of the protein, either way, in both replicates (recomputed)
[1] = compound: CS(=O)(=O)c1ccc(-c2cnc(N)c(C(=O)Nc3ccccc3)n2)cc1
Procedure, shortened: (§1)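 Soluble protein was defined as the supernatant after 21,000xg for 90 min. It came from K562 cells at 2×10^6 cells/mL given 10 μM compound for 30 min, heated in aliquots for 3 min across 48°C-58°C, pooled, and extracted in PBS with 0.5% NP-40 at 4°C, and was quantified by TMTpro 16plex LC-MS/MS with equalised channel sums. Thermal stability against control samples, from duplicates, is reported as log2 fold change.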

crizotinib = compound: C[C@@H](Oc1cc(-c2cnn(C3CCNCC3)c2)cnc1N)c1c(Cl)ccc(F)c1Cl [crizotinib]
Procedure, shortened: as §1

[2] = compound: C[C@@H]1COCCN1C2=NC(=NC(=C2)C3(CC3)S(=O)(=O)C)C4=C5C=CNC5=CC=C4
Procedure, shortened: as §1

[3] = compound: C[C@H](C1=CC=C(C=C1)C(=O)NC2=C3C=CNC3=NC=C2)N
Procedure, shortened: as §1

duvelisib = compound: C[C@H](Nc1ncnc2nc[nH]c12)c1cc2cccc(Cl)c2c(=O)n1-c1ccccc1 [duvelisib]
Procedure, shortened: as §1

gandotinib = compound: Cc1cc(Nc2cc(CN3CCOCC3)c3nc(C)c(Cc4ccc(Cl)cc4F)n3n2)n[nH]1 [gandotinib]
Procedure, shortened: as §1

tozasertib = compound: Cc1cc(Nc2cc(N3CCN(C)CC3)nc(Sc3ccc(NC(=O)C4CC4)cc3)n2)n[nH]1 [tozasertib]
Procedure, shortened: as §1

[4] = compound: Cc1cc(SCc2sc(-c3ccc(C(F)(F)F)cc3)nc2C)ccc1OCC(=O)O
Procedure, shortened: as §1

doramapimod = compound: Cc1ccc(-n2nc(C(C)(C)C)cc2NC(=O)Nc2ccc(OCCN3CCOCC3)c3ccccc23)cc1 [doramapimod]
Procedure, shortened: as §1

ispinesib = compound: Cc1ccc(C(=O)N(CCCN)[C@@H](c2nc3cc(Cl)ccc3c(=O)n2Cc2ccccc2)C(C)C)cc1 [ispinesib]
Procedure, shortened: as §1

bafetinib = compound: Cc1ccc(NC(=O)c2ccc(CN3CC[C@H](N(C)C)C3)c(C(F)(F)F)c2)cc1Nc1nccc(-c2cncnc2)n1 [bafetinib]
Procedure, shortened: as §1

[5] = compound: Cc1cccc(CC(=O)N2CCc3c2ccc(-c2cn(C)c4ncnc(N)c24)c3F)n1
Procedure, shortened: as §1

nilotinib = compound: Cc1cn(-c2cc(NC(=O)c3ccc(C)c(Nc4nccc(-c5cccnc5)n4)c3)cc(C(F)(F)F)c2)cn1 [nilotinib]
Procedure, shortened: as §1

[6] = compound: Cc1nc(Nc2n[nH]c3c2CN(C(=O)N[C@H](CN(C)C)c2ccccc2)C3(C)C)c2sccc2n1
Procedure, shortened: as §1

dasatinib = compound: Cc1nc(Nc2ncc(C(=O)Nc3c(C)cccc3Cl)s2)cc(N2CCN(CCO)CC2)n1 [dasatinib]
Procedure, shortened: as §1

[7] = compound: Cc1ncc(-c2ccnc(Nc3ccc(S(C)(=O)=O)cc3)n2)n1C(C)C
Procedure, shortened: as §1

[8] = compound: Cn1cc(-c2ccc3c(c2)CCN3C(=O)Cc2cccc(C(F)(F)F)c2)c2c(N)ncnc21
Procedure, shortened: as §1

[9] = compound: Cn1cc(-c2ccc3nnc(C(F)(F)c4ccc5ncccc5c4)n3n2)cn1
Procedure, shortened: as §1

tipifarnib = compound: Cn1cncc1[C@@](N)(c1ccc(Cl)cc1)c1ccc2c(c1)c(-c1cccc(Cl)c1)cc(=O)n2C [tipifarnib]
Procedure, shortened: as §1

mubritinib = compound: FC(F)(F)c1ccc(/C=C/c2nc(COc3ccc(CCCCn4ccnn4)cc3)co2)cc1 [mubritinib]
Procedure, shortened: as §1

Measured: log2 fold change

GCDH (UniProt Q92947)
UniProt Q92947, sequence (Q92947 whole entry, looked up): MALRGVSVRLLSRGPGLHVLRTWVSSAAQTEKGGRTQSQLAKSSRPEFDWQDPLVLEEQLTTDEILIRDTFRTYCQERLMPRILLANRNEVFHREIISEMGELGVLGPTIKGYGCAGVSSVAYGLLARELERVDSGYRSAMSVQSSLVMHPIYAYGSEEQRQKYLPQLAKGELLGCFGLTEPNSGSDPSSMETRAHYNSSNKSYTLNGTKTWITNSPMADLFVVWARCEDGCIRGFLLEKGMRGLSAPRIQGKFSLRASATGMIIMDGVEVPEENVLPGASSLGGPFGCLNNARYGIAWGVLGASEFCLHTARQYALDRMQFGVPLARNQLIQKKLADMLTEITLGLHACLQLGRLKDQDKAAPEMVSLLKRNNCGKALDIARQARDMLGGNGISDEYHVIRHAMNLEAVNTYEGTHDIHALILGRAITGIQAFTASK
inactive: [1] 0.004 | crizotinib 0.058 | [2] 0.112 | [3] -0.032 | duvelisib 0.098 | gandotinib 0.076 | tozasertib -0.107 | [4] -0.021 | doramapimod -0.012 | ispinesib 0.041 | bafetinib -0.047 | [5] 0.007 | nilotinib 0.002 | [6] 0.017 | dasatinib -0.059 | [7] -0.001 | [8] 0.08 | [9] -0.129 | tipifarnib -0.007 | mubritinib -0.028

GPX4 (UniProt P36969)
UniProt P36969, sequence (P36969 whole entry, looked up): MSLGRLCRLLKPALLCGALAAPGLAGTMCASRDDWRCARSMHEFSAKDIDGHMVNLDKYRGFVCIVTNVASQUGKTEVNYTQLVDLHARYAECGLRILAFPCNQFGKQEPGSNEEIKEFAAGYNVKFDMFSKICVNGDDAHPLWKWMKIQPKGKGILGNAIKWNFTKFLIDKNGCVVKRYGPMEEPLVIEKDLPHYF
inactive: [1] 0.014 | crizotinib 0.079 | [2] 0.011 | [3] -0.072 | duvelisib 0.055 | gandotinib 0.013 | tozasertib 0.023 | [4] -0.017 | doramapimod -0.039 | ispinesib 0.213 | bafetinib 0.003 | [5] 0.023 | nilotinib 0.036 | [6] -0.031 | dasatinib 0.015 | [7] 0.019 | [8] 0.05 | [9] 0.003 | tipifarnib -0.046 | mubritinib 0.033

GCC2 (UniProt Q8IWJ2)
inactive: [1] 0.04 | crizotinib -0.01 | [2] -0.104 | [3] 0.246 | duvelisib -0.007 | gandotinib 0.081 | tozasertib 0.113 | [4] 0.048 | doramapimod 0.136 | ispinesib -0.173 | bafetinib 0.033 | [5] -0.045 | nilotinib -0.14 | [6] -0.071 | dasatinib -0.011 | [7] 0.119 | [8] -0.032 | [9] 0.02 | tipifarnib 0.051 | mubritinib -0.088

HNRNPK isoform 2 (UniProt P61978)
inactive: [1] -0.01 | crizotinib 0.072 | [2] 0.074 | [3] -0.028 | duvelisib 0.036 | gandotinib -0.108 | tozasertib -0.021 | [4] 0.052 | doramapimod -0.064 | ispinesib -0.025 | bafetinib -0.03 | [5] 0.007 | nilotinib -0.084 | [6] -0.206 | dasatinib -0.072 | [7] -0.136 | [8] 0.031 | [9] 0.017 | tipifarnib 0.007 | mubritinib -0.024

FARS2 (UniProt O95363)
UniProt O95363, sequence (O95363 whole entry, looked up): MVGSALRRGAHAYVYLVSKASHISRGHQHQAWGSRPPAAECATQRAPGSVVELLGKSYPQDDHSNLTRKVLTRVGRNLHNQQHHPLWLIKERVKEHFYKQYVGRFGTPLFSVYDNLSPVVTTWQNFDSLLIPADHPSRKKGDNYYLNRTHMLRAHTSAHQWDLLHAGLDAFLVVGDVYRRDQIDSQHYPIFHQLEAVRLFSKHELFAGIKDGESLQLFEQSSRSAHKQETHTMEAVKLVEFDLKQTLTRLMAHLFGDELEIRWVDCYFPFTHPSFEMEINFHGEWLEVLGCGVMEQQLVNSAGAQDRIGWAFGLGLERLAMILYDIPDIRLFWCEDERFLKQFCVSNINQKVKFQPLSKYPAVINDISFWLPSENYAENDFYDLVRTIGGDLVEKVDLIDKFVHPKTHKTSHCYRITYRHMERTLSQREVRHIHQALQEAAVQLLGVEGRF
inactive: [1] 0.004 | crizotinib -0.043 | [2] 0.088 | [3] 0.041 | duvelisib 0.073 | gandotinib -0.021 | tozasertib 0.045 | [4] 0.06 | doramapimod -0.023 | ispinesib -0.157 | bafetinib -0.058 | [5] 0.064 | nilotinib -0.126 | [6] 0.079 | dasatinib -0.058 | [7] -0.097 | [8] 0.039 | [9] 0.039 | tipifarnib 0.018 | mubritinib -0.168

GALNT1 (UniProt Q10472)
UniProt Q10472, sequence (Q10472 whole entry, looked up): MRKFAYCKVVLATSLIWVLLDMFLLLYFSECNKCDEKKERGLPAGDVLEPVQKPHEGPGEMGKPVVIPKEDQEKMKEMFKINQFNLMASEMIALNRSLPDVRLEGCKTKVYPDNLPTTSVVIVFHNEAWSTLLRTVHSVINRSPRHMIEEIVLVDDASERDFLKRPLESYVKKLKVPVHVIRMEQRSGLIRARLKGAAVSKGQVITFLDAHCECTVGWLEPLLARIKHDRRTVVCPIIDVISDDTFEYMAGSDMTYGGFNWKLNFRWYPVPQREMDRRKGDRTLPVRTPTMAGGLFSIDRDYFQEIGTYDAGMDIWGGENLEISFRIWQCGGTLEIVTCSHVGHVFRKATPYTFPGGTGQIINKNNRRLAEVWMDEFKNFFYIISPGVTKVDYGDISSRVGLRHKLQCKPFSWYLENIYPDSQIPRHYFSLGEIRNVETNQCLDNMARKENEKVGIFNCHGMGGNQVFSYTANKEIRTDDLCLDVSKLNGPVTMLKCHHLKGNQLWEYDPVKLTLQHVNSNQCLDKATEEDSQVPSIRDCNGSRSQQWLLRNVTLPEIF
inactive: [1] 0.014 | crizotinib -0.012 | [2] 0.019 | [3] -0.013 | duvelisib 0.046 | gandotinib 0.012 | tozasertib -0.043 | [4] 0.004 | doramapimod 0.026 | ispinesib 0.048 | bafetinib -0.053 | [5] -0.065 | nilotinib -0.059 | [6] 0.014 | dasatinib 0.014 | [7] 0.142 | [8] 0.1 | [9] -0.093 | tipifarnib 0.019 | mubritinib 0.029

GINS2 (UniProt Q9Y248)
UniProt Q9Y248, sequence (Q9Y248 whole entry, looked up): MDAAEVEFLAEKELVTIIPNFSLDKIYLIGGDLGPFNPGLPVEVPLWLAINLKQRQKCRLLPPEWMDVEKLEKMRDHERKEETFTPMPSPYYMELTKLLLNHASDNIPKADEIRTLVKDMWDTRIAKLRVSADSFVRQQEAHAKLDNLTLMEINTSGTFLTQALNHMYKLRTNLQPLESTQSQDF
inactive: [1] -0.066 | crizotinib -0.036 | [2] -0.046 | [3] -0.15 | duvelisib 0.164 | gandotinib 0.004 | tozasertib 0.145 | [4] 0.247 | doramapimod 0.026 | ispinesib 0.167 | bafetinib -0.025 | [5] 0.106 | nilotinib -0.024 | [6] -0.031 | dasatinib -0.265 | [7] 0.03 | [8] -0.057 | [9] -0.111 | tipifarnib -0.064 | mubritinib 0.03

HDGFL2 (UniProt Q7Z4V5)
UniProt Q7Z4V5, sequence (Q7Z4V5 whole entry, looked up): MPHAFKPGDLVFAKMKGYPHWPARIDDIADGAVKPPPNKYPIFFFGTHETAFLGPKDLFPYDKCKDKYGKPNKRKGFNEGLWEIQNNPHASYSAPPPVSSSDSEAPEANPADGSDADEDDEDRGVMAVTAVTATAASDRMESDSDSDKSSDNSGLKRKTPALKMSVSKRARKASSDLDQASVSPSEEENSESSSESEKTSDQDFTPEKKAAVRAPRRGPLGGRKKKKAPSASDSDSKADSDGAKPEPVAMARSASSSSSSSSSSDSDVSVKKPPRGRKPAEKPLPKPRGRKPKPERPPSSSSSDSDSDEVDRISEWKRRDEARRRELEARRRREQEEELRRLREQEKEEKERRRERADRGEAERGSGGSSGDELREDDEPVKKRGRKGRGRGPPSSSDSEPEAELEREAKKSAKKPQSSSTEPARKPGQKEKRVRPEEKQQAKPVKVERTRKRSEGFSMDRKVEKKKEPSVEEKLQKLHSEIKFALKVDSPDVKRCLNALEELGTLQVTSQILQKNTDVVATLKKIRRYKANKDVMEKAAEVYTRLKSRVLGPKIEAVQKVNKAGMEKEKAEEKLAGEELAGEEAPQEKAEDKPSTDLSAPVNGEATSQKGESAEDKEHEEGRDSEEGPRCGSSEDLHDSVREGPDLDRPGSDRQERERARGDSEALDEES
inactive: [1] 0.086 | crizotinib -0.007 | [2] -0.052 | [3] -0.04 | duvelisib -0.047 | gandotinib 0.005 | tozasertib -0.004 | [4] -0.061 | doramapimod -0.045 | ispinesib 0.019 | bafetinib -0.017 | [5] -0.013 | nilotinib -0.007 | [6] -0.061 | dasatinib 0.035 | [7] -0.029 | [8] -0.018 | [9] -0.048 | tipifarnib 0.032 | mubritinib 0.098

HEATR5B (UniProt Q9P2D3)
inactive: [1] 0.055 | crizotinib -0.058 | [2] -0.11 | [3] 0.103 | duvelisib -0.026 | gandotinib -0.039 | tozasertib -0.019 | [4] 0.036 | doramapimod -0.015 | ispinesib -0.021 | bafetinib -0.007 | [5] 0.014 | nilotinib -0.049 | [6] -0.066 | dasatinib -0.119 | [7] 0.072 | [8] -0.029 | [9] -0.012 | tipifarnib -0.052 | mubritinib 0.034

HTATIP2 isoform 3 (UniProt Q9BUP3)
UniProt Q9BUP3, sequence (Q9BUP3 whole entry, looked up): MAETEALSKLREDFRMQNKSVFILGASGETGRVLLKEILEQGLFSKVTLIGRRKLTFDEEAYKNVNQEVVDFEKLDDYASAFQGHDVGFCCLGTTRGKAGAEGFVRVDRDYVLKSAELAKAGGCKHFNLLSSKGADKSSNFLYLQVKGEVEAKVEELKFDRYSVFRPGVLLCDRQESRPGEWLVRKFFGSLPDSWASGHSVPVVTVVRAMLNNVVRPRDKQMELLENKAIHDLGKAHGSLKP
inactive: [1] 0.014 | crizotinib -0.106 | [2] 0.023 | [3] -0.145 | gandotinib 0.003 | tozasertib 0.013 | [4] 0.027 | doramapimod 0.003 | ispinesib -0.111 | bafetinib -0.143 | [5] -0.016 | nilotinib 0.116 | [6] -0.056 | dasatinib -0.046 | [7] -0.002 | [8] 0.031 | [9] 0.067 | tipifarnib 0.106 | mubritinib -0.063
active: duvelisib 0.294

FANCI (UniProt Q9NVI1)
UniProt Q9NVI1, sequence (Q9NVI1 whole entry, looked up): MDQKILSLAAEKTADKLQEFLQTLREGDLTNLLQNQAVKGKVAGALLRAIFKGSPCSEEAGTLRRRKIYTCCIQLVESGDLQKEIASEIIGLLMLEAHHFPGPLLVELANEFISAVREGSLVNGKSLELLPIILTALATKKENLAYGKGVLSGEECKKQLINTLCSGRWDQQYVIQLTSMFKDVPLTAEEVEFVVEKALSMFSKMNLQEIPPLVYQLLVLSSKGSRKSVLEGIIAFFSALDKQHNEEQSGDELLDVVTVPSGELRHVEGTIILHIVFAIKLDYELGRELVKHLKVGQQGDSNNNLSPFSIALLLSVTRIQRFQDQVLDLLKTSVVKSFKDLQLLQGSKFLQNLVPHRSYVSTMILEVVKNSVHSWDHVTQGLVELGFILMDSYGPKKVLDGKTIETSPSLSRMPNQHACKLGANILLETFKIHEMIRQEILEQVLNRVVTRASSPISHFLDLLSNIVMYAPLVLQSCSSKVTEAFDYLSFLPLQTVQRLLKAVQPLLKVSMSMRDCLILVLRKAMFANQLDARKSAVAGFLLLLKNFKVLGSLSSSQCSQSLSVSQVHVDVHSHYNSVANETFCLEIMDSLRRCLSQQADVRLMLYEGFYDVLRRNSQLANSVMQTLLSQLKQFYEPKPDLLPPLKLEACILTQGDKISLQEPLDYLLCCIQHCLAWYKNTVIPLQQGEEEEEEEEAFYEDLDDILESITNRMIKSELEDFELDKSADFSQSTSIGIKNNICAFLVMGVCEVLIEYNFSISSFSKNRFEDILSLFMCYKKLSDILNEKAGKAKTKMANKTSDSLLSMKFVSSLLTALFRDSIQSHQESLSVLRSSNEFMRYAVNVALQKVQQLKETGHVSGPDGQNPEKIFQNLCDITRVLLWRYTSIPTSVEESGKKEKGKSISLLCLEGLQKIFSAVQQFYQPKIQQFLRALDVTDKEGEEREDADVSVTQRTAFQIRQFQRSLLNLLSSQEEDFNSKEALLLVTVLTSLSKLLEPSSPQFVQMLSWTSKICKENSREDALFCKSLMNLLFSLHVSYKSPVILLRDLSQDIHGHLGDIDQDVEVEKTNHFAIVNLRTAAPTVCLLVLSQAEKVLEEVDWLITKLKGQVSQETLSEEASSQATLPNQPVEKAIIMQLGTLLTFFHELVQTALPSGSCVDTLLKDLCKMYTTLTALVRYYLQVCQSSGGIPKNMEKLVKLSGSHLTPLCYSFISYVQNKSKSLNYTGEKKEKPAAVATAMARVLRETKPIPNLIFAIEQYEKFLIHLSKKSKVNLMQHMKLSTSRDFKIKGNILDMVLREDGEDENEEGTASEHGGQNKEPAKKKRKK
inactive: [1] -0.074 | crizotinib -0.138 | [2] 0.139 | [3] 0 | duvelisib 0.031 | gandotinib -0.14 | tozasertib 0.029 | [4] 0.038 | doramapimod -0.021 | ispinesib -0.071 | bafetinib -0.043 | [5] 0.041 | nilotinib -0.13 | [6] 0.113 | dasatinib -0.118 | [7] -0.085 | [8] 0.075 | [9] 0.098 | tipifarnib -0.027 | mubritinib 0.086

GNAI3 (UniProt P08754)
UniProt P08754, sequence (P08754 whole entry, looked up): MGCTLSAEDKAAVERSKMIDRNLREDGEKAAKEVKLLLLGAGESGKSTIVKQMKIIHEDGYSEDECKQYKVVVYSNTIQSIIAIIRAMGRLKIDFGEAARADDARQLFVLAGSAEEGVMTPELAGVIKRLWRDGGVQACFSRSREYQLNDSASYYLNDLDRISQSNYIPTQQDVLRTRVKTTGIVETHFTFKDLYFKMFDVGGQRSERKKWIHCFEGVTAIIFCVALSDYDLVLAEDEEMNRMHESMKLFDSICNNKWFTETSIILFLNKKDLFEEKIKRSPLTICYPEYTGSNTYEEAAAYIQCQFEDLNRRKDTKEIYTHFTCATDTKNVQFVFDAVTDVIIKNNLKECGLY
inactive: [1] 0.121 | crizotinib 0.103 | [2] -0.122 | [3] 0.003 | duvelisib 0.002 | gandotinib 0.039 | tozasertib -0.023 | [4] -0.014 | doramapimod 0.036 | ispinesib -0.008 | bafetinib 0.066 | [5] 0.033 | nilotinib 0.185 | [6] 0.008 | dasatinib 0.086 | [7] -0.004 | [8] -0.017 | [9] 0.018 | tipifarnib -0.008 | mubritinib -0.032

IDH3A (UniProt P50213)
UniProt P50213, sequence (P50213 whole entry, looked up): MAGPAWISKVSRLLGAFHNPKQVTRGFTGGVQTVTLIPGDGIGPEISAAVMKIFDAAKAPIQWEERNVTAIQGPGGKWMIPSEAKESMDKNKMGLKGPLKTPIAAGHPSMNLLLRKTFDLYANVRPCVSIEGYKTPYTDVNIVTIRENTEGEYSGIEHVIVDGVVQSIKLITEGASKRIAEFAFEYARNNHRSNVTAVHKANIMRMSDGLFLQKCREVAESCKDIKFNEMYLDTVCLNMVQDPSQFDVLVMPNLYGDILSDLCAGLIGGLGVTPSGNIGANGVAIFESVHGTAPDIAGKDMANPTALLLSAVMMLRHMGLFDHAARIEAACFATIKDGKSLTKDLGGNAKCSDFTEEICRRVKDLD
inactive: [1] 0.023 | crizotinib 0.006 | [2] 0.07 | [3] -0.046 | duvelisib 0.063 | gandotinib -0.037 | tozasertib -0.029 | [4] 0.022 | doramapimod -0.024 | ispinesib 0.013 | bafetinib -0.016 | [5] 0.021 | nilotinib -0.027 | [6] -0.006 | dasatinib -0.005 | [7] -0.024 | [8] 0.045 | [9] 0.021 | tipifarnib -0.001 | mubritinib 0.06
